Data from PubChem BioAssay (Tox21).
Inconclusive results are not listed. Where a call stands in place of a potency, no number is given. A number with no mark means an inactive call. Calls of active or inactive are those of the source. Calls follow the shape of the full dose curve.

Target: Peroxisome proliferator-activated receptor delta (Homo sapiens) (UniProt Q03181)
Test: qHTS assay to identify small molecule agonists of the peroxisome proliferator-activated receptor delta (PPARd) signaling pathway (AID 743212)
Conditions: HEK293H PPARd-UAS-bla, beta-lactamase FRET ratio, 17 h; series mostly up to 62.6 µM
From the text: U.S. Tox21 Program National Center for Advancing Translational Sciences [NCATS] NIH Chemical Genomics Center [NCGC] U.S. Environmental Protection Agency [EPA] National Institutes of Environmental Health Sciences [NIEHS] National Toxicology Program [NTP] U.S. Food and Drug Administration [FDA] Tox21 Assay Overview: The peroxisome proliferator-activated receptors (PPARs) are lipid-activated transcription factors of the nuclear receptor superfamily with three distinct subtypes namely PPAR alpha, PPAR delta (PPARd) and PPAR gamma. All these subtypes heterodimerizes with Retinoid X receptor (RXR) and have different physiological functions. […] To identify the compounds that activate PPAR-delta signaling, GeneBLAzer PPAR delta UAS-bla HEK293H cell line (Invitrogen, Carlsbad, CA, USA) containing a beta-lactamase reporter gene under the control of an Upstream Activator Sequence (UAS) was used to screen the Tox21 compound library.
Tox21 Assay Protocol Summary: PPARd-bla cells were dispensed at 3000 cells/6uL/well in 1536-well black wall/clear bottom plates using a Multidrop Combi (Thermo Fisher Scientific, Waltham, MA) dispenser. After the assay plates were incubated at 37 C and 5% CO2 for 5 h, 23 nL of compounds dissolved in DMSO, positive controls or DMSO only was transferred to the assay plate by a Pintool station (Kalypsys, San Diego, CA). The assay plates were incubated at 37C for 17 h. After 1 uL of LiveBLAzerTM B/G FRET substrate was added using a Bioraptr Flying Reagent Dispenser (FRD) workstation (Beckman Coulter, Indianapolis, IN, USA), the plates were incubated at room temperature for 2 h, and fluorescence intensity was measured by an Envision plate reader (PerkinElmer, Shelton, CT).

Chain of Peroxisome proliferator-activated receptor delta (Homo sapiens) (Q03181 whole entry, looked up): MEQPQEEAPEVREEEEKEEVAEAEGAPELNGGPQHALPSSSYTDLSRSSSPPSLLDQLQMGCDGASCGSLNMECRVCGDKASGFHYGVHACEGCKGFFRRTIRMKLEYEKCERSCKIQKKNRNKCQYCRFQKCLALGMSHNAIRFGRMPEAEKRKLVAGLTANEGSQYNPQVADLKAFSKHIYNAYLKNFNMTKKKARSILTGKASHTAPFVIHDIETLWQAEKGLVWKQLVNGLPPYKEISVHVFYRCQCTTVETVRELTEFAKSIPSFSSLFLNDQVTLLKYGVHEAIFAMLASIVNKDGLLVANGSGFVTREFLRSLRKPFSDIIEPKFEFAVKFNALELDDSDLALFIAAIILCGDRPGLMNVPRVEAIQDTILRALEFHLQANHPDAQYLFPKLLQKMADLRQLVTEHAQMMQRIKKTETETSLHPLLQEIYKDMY

Row | Structure (SMILES) | Potency | activation
1 | Cc1ccc(S)cc1 | inactive | 
2 | CC[C@H](NC(=O)c1cc(F)ccc1NS(=O)(=O)c1cccc2cccnc12)c1ccccc1 | inactive | 
3 | Cc1ccccc1N1C(=O)c2cc(S(N)(=O)=O)c(Cl)cc2NC1C (stereo not given) | inactive | 
4 | O=C(O)c1c(O)c(-c2ccccc2)nc2ccccc12 | inactive | 
5 | CCc1c2c(nc3ccc(OC(=O)N4CCC(N5CCCCC5)CC4)cc13)-c1cc3c(c(=O)n1C2)COC(=O)[C@]3(O)CC | inactive | 
6 | Cc1cnc(C)c(C)n1 | inactive | 
7 | CC(C)CCCC(=O)O | inactive | 
8 | CC(N)CN (stereo not given) | inactive | 
9 | CCCCCCCCCCCC[N+](C)(C)CCCS(=O)(=O)[O-] | inactive | 
10 | CC(=O)Nc1ccccc1C | inactive | 
11 | CC(C)(CCl)c1ccccc1 | inactive | 
12 | CC1CN(c2cc3c(cc2F)c(=O)c(C(=O)O)cn3-c2ccc(F)cc2F)CCN1 (stereo not given) |  | 3.73% [at 5.95 µM]
13 | OCCSc1ccccc1 | inactive | 
14 | CO[C@@]12[C@H](COC(N)=O)C3=C(C(=O)C(C)=C(N)C3=O)N1C[C@@H]1N[C@@H]12 | inactive | 
15 | NCC1CCCC(CN)C1 (stereo not given) | inactive | 
16 | Cc1ccc(S(=O)(=O)NC2CCCCC2)cc1 | inactive | 
17 | CCC(C)(C)C1CCC(O)CC1 (stereo not given) | inactive | 
18 | CO/N=C1\CN(c2nc3c(cc2F)c(=O)c(C(=O)O)cn3C2CC2)CC1CN (stereo not given) | inactive | 
19 | CCCCC(CC)C(=O)OCCOCCOCCOCCOC(=O)C(CC)CCCC (stereo not given) | inactive | 
20 | C[C@@H]1C[C@H]2[C@@H]3CCC4=CC(=O)C=C[C@]4(C)[C@@]3(F)[C@@H](O)C[C@]2(C)[C@@]1(O)C(=O)CO | inactive | 

Row | Structure (SMILES) | Potency | activation
21 | CC(CCO)CCc1ccccc1 (stereo not given) | inactive | 
22 | c1ccc(COCc2ccccc2)cc1 | inactive | 
23 | C=CC(C)(C)CC(=O)OC | inactive | 
24 | O=S(=O)(c1ccccc1)c1ccc(Cl)cc1 | inactive | 
25 | CC1CC(O)CC(C)(C)C1 (stereo not given) | inactive | 
26 | C1COCO1 | inactive | 
27 | CC(=N\O)/C(C)=N/O | inactive | 
28 | CC1=C(C=O)C(C)(C)CCC1 | inactive | 
29 | CCCCCCOC(=O)CCCCCCCC(=O)OCCCCCC | inactive | 
30 | O=C(O)c1ccc(CO)o1 | inactive | 
31 | CNC(=S)NC | inactive | 
32 | OCC1CC=CCC1 (stereo not given) | inactive | 
33 | Cc1nc2ccccc2s1 | inactive | 
34 | O=C(CCCCCCC(=O)Nc1ccccc1)NO | inactive | 
35 | COC(=O)[C@@H]1CC2=CC(=O)CC[C@]2(C)[C@@]23O[C@@H]2C[C@@]2(C)[C@@H](CC[C@@]24CCC(=O)O4)[C@H]13 | inactive | 
36 | CCCCC(=O)O[C@]1(C(=O)CO)[C@@H](C)C[C@H]2[C@@H]3CCC4=CC(=O)C=C[C@]4(C)[C@@]3(F)[C@@H](O)C[C@@]21C | inactive | 
37 | CCOC(=O)/C=C/C(=O)O | inactive | 
38 | CCCCCCCC/C=C\CCCCCCCC(=O)OC | inactive | 
39 | CCCCCCCCCCCC(=O)[O][Sn]([CH2]CCC)([CH2]CCC)[O]C(=O)CCCCCCCCCCC | inactive | 
40 | CN(C(=O)C(Cl)Cl)c1ccc(OC(=O)c2ccco2)cc1 | inactive | 
